From the OligoGym collection come the findings set out here.
Further: reference of the scale not given here.

The first assay deals with ADAP1. The experiment in a line: pooled miR-30 sensor sort-seq; sequence = guide strand. The note with it: shRNA.
As to TAGGGCTCCTGCTTCTCCGGGT, the sensor-assay potency score (higher = more potent) came to 0.35.

Regarding TGAAATACTTCAGAGCACCCTC, the sensor-assay potency score (higher = more potent) is -0.32.

The sequence ATTTCTGTTGAAATACTTCAGA came in with a sensor-assay potency score (higher = more potent) of -1.12.

TCTTTGAAGTACATGAGCCTGC: the sensor-assay potency score (higher = more potent) turned out to be 0.0128.

Sequence TCTGTCAGCACAAACTTCCGGC returned a sensor-assay potency score (higher = more potent) of 0.0597.

For the sequence TAGATGAAGATGTTACGGGTGC, the sensor-assay potency score (higher = more potent) is -0.0419.

As for TCGTTCTGTCAGCACAAACTTC, the sensor-assay potency score (higher = more potent) was -1.49.

Turning to TTCTGTTGAAATACTTCAGAGC, the sensor-assay potency score (higher = more potent) is -0.664.

For the sequence TTGAAGTACATGAGCCTGCGGT, the sensor-assay potency score (higher = more potent) was -0.124.

For TTCACCTTGCTGACCTGGGGGA, the sensor-assay potency score (higher = more potent) is -0.267.

For AAACAGAAACTTGCGGTCGGGC, the sensor-assay potency score (higher = more potent) is -0.903.

TTCTGTCAGCACAAACTTCCGG displayed a sensor-assay potency score (higher = more potent) of -0.508.

The next assay deals with ADCYAP1. The description is as above. The note with it: shRNA.
TTTGTTTCCGGTAGCGGCTGTA registered a sensor-assay potency score (higher = more potent) of -0.47.

The sequence TAGCTGTCCGTGAAGATCCCGT came in with a sensor-assay potency score (higher = more potent) of -0.391.

With TAGGCCTCGTTAAGGATCCCGT, the sensor-assay potency score (higher = more potent) was -0.922.
